Experimental data reported in ChEMBL document CHEMBL3988442, “University of Dundee, Small-Polar-MMV Screening Library” (2021).
Potency and affinity values are given separately.

Biological target: Protein translocase subunit SecA (Escherichia coli (strain K12)) (UniProt P10408)
Experiment: Assay to Identify E. coli SecA ATPase Inhibitors
Format: functional
Parameters: scale not given: direction of the effect not stated beside the values
Conditions: 30 µM

Protein translocase subunit SecA (Escherichia coli (strain K12)), sequence (P10408 whole entry): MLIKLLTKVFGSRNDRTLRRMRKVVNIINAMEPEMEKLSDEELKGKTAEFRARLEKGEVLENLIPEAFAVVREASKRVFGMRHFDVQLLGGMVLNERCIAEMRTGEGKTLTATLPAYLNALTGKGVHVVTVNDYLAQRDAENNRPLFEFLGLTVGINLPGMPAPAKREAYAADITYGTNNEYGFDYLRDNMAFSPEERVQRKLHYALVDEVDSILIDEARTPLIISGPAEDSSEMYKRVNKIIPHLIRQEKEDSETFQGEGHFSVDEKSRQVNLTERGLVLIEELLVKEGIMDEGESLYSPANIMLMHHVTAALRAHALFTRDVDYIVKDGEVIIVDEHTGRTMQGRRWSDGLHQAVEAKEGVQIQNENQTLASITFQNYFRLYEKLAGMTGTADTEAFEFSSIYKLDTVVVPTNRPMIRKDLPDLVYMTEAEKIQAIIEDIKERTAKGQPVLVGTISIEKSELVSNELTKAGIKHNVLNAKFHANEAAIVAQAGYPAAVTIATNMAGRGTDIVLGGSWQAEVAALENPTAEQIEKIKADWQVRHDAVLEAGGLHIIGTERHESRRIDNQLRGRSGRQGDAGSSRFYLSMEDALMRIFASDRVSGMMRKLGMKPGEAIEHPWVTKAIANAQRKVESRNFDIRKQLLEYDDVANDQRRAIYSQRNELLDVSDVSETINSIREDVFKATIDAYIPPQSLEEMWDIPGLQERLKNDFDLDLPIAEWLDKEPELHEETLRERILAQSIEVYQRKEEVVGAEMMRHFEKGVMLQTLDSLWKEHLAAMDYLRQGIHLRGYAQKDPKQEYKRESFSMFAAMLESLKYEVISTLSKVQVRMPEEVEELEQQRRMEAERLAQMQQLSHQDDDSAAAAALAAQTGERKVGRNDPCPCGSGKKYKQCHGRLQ

SMILES	Percent Effect
Cc1cccc(CN2C(=O)CCC23CCN(Cc2cccn2C)CC3)n1	-2.82%
CCC(=O)N1CCCC1c1nccnc1Nc1nc(C)cc(C)n1 (centres undefined)	-0.0687%
CNc1cncc(C2CCCN2Cc2c[nH]cn2)n1 (centres undefined)	-0.293%
Cc1cc(C)n(CC2CN(Cc3nc(-c4ccco4)no3)CCO2)n1 (centres undefined)	-4.45%
CCCc1nc(C)c(C(=O)NCCN2CCN(CC)CC2)s1	-3.24%
Fc1cnc(N2CCOCC3(CCCN(c4nncs4)C3)C2)nc1 (centres undefined)	-8.43%
O=C(c1ccccn1)N1Cc2nccn2CC(CN2CCOCC2)C1 (centres undefined)	-4.41%
COC(=O)c1cccn1C1CCN(Cc2ccccc2)CC1	0.208%
CCOC1CCCN(C(=O)c2sccc2-n2cnnn2)C1 (centres undefined)	-1.7%
CN(C)CC1CN(Cc2coc(-c3ccccc3Cl)n2)CCO1 (centres undefined)	-1.66%
CCc1cc(O)nc(C2CCCN2C(=O)c2cccnc2)n1 (centres undefined)	5.68%
CC(Cn1cccn1)NC(=O)Cc1cccs1 (centres undefined)	-0.712%
COc1ccc(F)cc1C(=O)N(C)Cc1cc(C)on1	-0.183%
CNc1cc(N2CCCC2CNCc2cnc(C)cn2)ncn1 (centres undefined)	-4.22%
CN(Cc1ccco1)[C@@H]1CN(Cc2ccc(F)cc2)C[C@@H]2CCCO[C@@H]21	-5.51%
CC(C)(O)CN1CCN(C(=O)c2cccnc2O)CC1	-2.01%
O=C(N1CCCC1)N1CCC2(CCCN(CCOc3ccccc3)C2)C1 (centres undefined)	-5.49%
CC(C(=O)N1CCCC1)N1CCC(c2nccn2Cc2cscn2)CC1 (centres undefined)	-2.34%
Cc1ccc(NC2CCN(C(=O)c3cccc4ncccc34)CC2)nn1	-3.89%
COc1cc(CNCc2ccc(NC(=O)NC(C)C)cc2)cc(OC)c1	-1.27%

SMILES	Percent Effect
O=C(c1cnco1)N1CCCC(Cc2nccs2)C1 (centres undefined)	-3.28%
CCS(=O)(=O)N(C)CC(=O)Nc1ccc(Br)cn1	-6.17%
Cn1cc(NC(=O)N2CCC(c3ccccc3)CC2)ccc1=O	-1.84%
Cc1ncc(S(C)(=O)=O)c(C2CCCNC2)n1 (centres undefined)	-0.171%
COC(=O)COc1cccc(NS(=O)(=O)c2cc(C(=O)O)cs2)c1	-0.923%
CC(C)c1cc(N2CCN(c3ccc(O)cc3)CC2)n2nccc2n1	-0.0494%
CC(=O)NC1CCCN(C(=O)NCc2cccnc2-n2cccn2)C1 (centres undefined)	-4.23%
Cc1noc(C)c1CN(C)C(=O)NC1CCN(c2ncccn2)CC1	-4.16%
FC(F)(F)Cn1ccnc1CN1CCCC1c1noc(C2CC2)n1 (centres undefined)	0.298%
NC[C@H]1CC[C@H](C(NC(=O)c2ccccc2)c2ccccn2)CC1 (some centres undefined)	-0.915%
CCc1nc(C2CCCN2C(=O)CCCn2cccn2)no1 (centres undefined)	-1.9%
CN(C)CC1CN(Cc2nnc(-c3ccccc3Cl)o2)CCO1 (centres undefined)	-1.11%
c1csc(-c2nc(CN3CCn4c(nnc4C4CC4)C3)co2)c1	-2.65%
CCNC(=O)[C@@H]1C[C@H](NC(=O)Cc2ccsc2)CN1Cc1ccc(C)o1	-3.95%
CCOc1ncccc1NC(=O)NC1CCCN(c2ncccn2)C1 (centres undefined)	0.363%
CC(=O)N1CCCC1c1csc(Nc2cnccn2)n1 (centres undefined)	0.761%
CCOC1COC2(CCN(S(=O)(=O)c3cccc(F)c3)CC2)C1 (centres undefined)	-2.48%
O=c1c2ccccc2nc2n1C(CSc1ccc(Cl)cc1Cl)CN2 (centres undefined)	-1.78%
c1ccc(OC2CCCC2)c(CNC2CCc3ncnn3C2)c1 (centres undefined)	-3.8%
